Screening results: PubChem BioAssay, National Center for Advancing Translational Sciences (NCATS)
HepG2 viability: HepG2 cytotoxicity, counter-screen for TGF-b inhibitors | AID 588856 | Potency, µM (highest dose often 46.1 µM), for the others: at the top dose activity change, negative = cytotoxicity, hits mostly cytotoxic | 410,000 tested, 0.76% active | HepG2 CAGA-GFP viability, ATP luminescence, 18 h; note: potency is the fitted concentration of half-maximal effect
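HepG2 CAGA-GFP cells (1000/well, DMEM with 1% FBS) received compound, then TGF-beta at 500 pg/mL final, and were incubated 18 hours at 37 degrees C. Viability was read by CellTiter-Glo luminescence. Media-only wells were set as complete cell-killing and DMSO as no toxicity.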
TDP1 cell CPT: DT40-hTDP1 cell growth loss with CPT; chicken DT40 Tdp1-/-;hTDP1 cells + 20 nM CPT, ATP luminescence, 48 h; Potency, µM (series often up to 46.2 µM), inactives show at the top dose activity change, negative = growth inhibition, hits mostly inhibitors; 420,000 tested, 12% active; note: potency is the fitted concentration of half-maximal effect; % is set by controls: 0 for no effect and ±100 for the full control effect; nearly all actives have a fitted effect of over 55% in size
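Cell growth measured by CellTiter-Glo luminescence after a minimum 48 h, 37 C compound exposure with 20 nM CPT in Tdp1-knockout DT40 cells stably expressing hTDP1, seeded 400/well; qHTS titration format.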
TGFb SMAD3 inh: blocks TGF-b signaling | HepG2 CAGA-GFP TGF-b/SMAD3 reporter, GFP fluorescence, 18 h; TGF-beta stimulated, 500 pg/mL final | Potency, µM (series often up to 46.1 µM), inactives show top-dose activity, negative = inhibition, actives largely listed as inhibitors | 410,000 tested, 1.2% active; note: potency is the fitted concentration of half-maximal effect; % is set by controls: 0 for no effect and ±100 for the full control effect; nearly all actives have a fitted effect of over 65% in size
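HEPG2 CAGA-GFP, 1000 cells/well; 2 h settle, 37 C; cpd via pin tool; TGF-b 500 pg/mL final; 18 h, 37 C; GFP imaging ex488/em500-530; %Activity normalised to -TGF-b and +DMSO controls; CRC fit, curve class.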
IL-1B inflam inh: inflammasome signaling inhibition, IL-1 beta readout; THP-1 LPS/ATP IL-1B secretion, AlphaLISA, 16 h; active compounds read low; activity change, % at 57.5 µM; 360,000 tested, 4.7% active; in the data active = activity change below about -50%; inconclusive = mostly about -30% to -49%; note: % is set by controls: 0 for no effect and ±100 for the full control effect
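Secreted IL-1B measured by AlphaLISA bead assay after 16 h compound exposure of THP-1 cells; compounds (final up to 57.5 uM) added 1 h before LPS (250 ng/mL) and ATP (1.25 mM) stimulation; lower signal means less secretion.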
TDP1 block: blocks human tyrosyl-DNA phosphodiesterase 1 | Q9NUW8 | recombinant TDP1, AlphaScreen DNA substrate cleavage | Potency, µM (titrated, usually from 130 µM), without a hit: at the top dose activity change, negative = inhibition, usual class: inhibitors | 350,000 tested, 0.28% active; note: potency is the fitted concentration of half-maximal effect; % is set by controls: 0 for no effect and ±100 for the full control effect; nearly all actives have a fitted effect of over 40% in size
Target sequence (Q9NUW8 whole entry, looked up): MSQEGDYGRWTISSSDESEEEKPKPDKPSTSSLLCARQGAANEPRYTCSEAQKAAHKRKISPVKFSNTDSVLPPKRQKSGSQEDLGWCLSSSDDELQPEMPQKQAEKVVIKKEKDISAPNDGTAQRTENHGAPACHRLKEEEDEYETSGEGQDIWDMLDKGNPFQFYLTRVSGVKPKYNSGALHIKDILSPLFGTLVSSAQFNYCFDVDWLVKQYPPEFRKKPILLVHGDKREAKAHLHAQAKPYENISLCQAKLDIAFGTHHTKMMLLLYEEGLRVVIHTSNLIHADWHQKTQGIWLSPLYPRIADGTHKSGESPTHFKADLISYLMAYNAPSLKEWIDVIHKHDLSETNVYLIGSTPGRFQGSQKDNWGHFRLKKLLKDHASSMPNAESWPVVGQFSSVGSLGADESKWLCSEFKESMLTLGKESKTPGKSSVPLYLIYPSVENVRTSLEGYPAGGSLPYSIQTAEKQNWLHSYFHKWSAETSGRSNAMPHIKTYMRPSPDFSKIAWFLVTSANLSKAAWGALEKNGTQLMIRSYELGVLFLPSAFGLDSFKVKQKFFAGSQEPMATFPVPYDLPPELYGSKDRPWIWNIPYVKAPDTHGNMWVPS
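E. coli-derived human Tdp1, 1 nM final. Cpd preinc 15 min RT; substrate 15 nM final, 5 min RT; AS bead mix 10 ug/ml final, 10 min RT. Signal loss = tyrosine-FITC cleavage. No-enzyme wells = max signal.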
TDP1 cell noCPT: qHTS for Inhibitors of human tyrosyl-DNA phosphodiesterase 1 (TDP1): qHTS in cells in absence of CPT. DT40 Tdp1-/- hTDP1 cells, no CPT, ATP luminescence, 48 h. Potency, µM (doses to about 46.2 µM), without a hit: top-dose activity change, negative = growth inhibition, most hits filed as inhibitors. 420,000 tested, 15% active. AID 686978, 2013; note: potency is the fitted concentration of half-maximal effect; % is set by controls: 0 for no effect and ±100 for the full control effect; nearly all actives have a fitted effect of over 55% in size
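Compound effects on proliferation are scored in DT40 Tdp1-/-;hTDP1 cells in the absence of CPT. ATP levels (CellTiter-Glo luminescence) are recorded after a ≥48 hr, 37 °C incubation.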
Active calls of the source: *; i = inactive; u = inconclusive; x = no result given; [ ] = remark or other dose. Hits are enriched below; roughly 19% of the tested compounds scored in any of these assays. Unless noted, calls come from the whole dose curve; as a rule, active = well fitted curve in the direction sought with a large enough effect; inconclusive = small, poorly fitted or top-dose-only effect, or another doubt; inactive = no such curve, though single readings can be large; an effect the other way counts as inactive or inconclusive.

SMILES	HepG2 viability	TDP1 cell CPT	TGFb SMAD3 inh	IL-1B inflam inh	TDP1 block	TDP1 cell noCPT
Cc1ccc(C(=O)Cc2nc3ccccc3[nH]2)cc1	-17.1%	u	-4.8%	-101.0*	x	-28.8%
COc1cccc2c1cc1c(=O)n(CC(=O)NCc3ccc(N(C)C)cc3)nc(C)n12	-0.8%	0.8%	-15.4%	x	5.9%	-10.4%
COc1ccc(/C=C/c2c([N+](=O)[O-])c(=O)n(C)c(=O)n2C)c(OC)c1	-9.0%	11.9%	-20.7%	-27.7	3.0%	-26.3%
Cc1ccc(C)c(CSc2nnc3[nH]c(=O)cc(C)n23)c1	3.8%	9.8%	2.3%	x	2.6%	4.0%
CC(=O)N1CCN(c2ccc(NC(=O)c3ccc(Br)o3)cc2Cl)CC1	-21.8%	16.4µM*	-10.6%	u	0.0%	25.9µM*
COc1cccc(C2CC(c3ccccc3Cl)n3nc(N)nc3N2)c1 (stereo not drawn)	1.9%	u	-9.7%	-5.0	2.1%	-19.5%
COc1ccc(OCC(O)Cn2c(Nc3cccc(C)c3)nc3c2c(=O)n(C)c(=O)n3C)cc1 (stereo not drawn)	30.7%	u	16.7%	32.8	0.0%	14.6µM*
CC(=O)c1ccc(N2CCN(S(=O)(=O)c3ccc4c(c3)CC(C)N4C(=O)C3CC3)CC2)cc1 (stereo not drawn)	0.0%	4.61µM*	-4.8%	3.5	2.2%	5.8µM*
COC(=O)c1sccc1S(=O)(=O)N1CCC(n2c(CC3CCCC3)nc3cccnc32)CC1	x	1.5%	x	x	x	-14.8%
C/C(Cl)=C\Cn1c(O)c(N=NC(N)=S)c2ccccc21	-29.1%	4.11µM*	u	-4.5	14.9%	3.66µM*
CCOc1cc(/C=C/C(=O)NCCc2ccc(S(N)(=O)=O)cc2)ccc1OCC(C)C	-2.5%	13µM*	-3.4%	-8.5	2.5%	8.2µM*
CCOC(=O)C1C(=O)C=C(c2ccc(C)cc2)CC1c1ccccc1 (stereo not drawn)	-7.2%	u	-1.4%	-25.9	0.0%	u
COc1cc(/C=C2/C(C)=C(C#N)c3nc(N)c(C#N)c(C)c32)ccc1OCC(=O)O	4.4%	u	1.3%	-23.2	-8.2%	-13.8%
COCc1c(C(=O)N2CCN(Cc3c(F)cccc3Cl)CC2)oc2ccccc12	-1.5%	u	-3.1%	-29.3	0.9%	20.6µM*
CCN(CC)S(=O)(=O)c1cccc(-c2nnc(SCc3nc4ccccc4s3)o2)c1	-34.7%	u	u	-25.9	2.0%	20.6µM*
CCOC(=O)CS(=O)(=O)c1nc(-c2ccccc2)cc(C(F)(F)F)n1	-90.2%	0.651µM*	u	-125.4*	2.9%	1.64µM*
COc1cc2c(NC3CCN(C)CC3)nc(N3CCCN(C)CC3)nc2cc1OCCN(C)CCN(C)C	-6.8%	-7.7%	4.4%	x	x	-9.0%
COc1ccc(/C=N/Nc2nc(C)cc(-c3ccccc3)n2)c(OC)c1	-18.2%	13.2%	-4.8%	23.4	3.4%	20.6µM*
CC1Oc2ccccc2C=C1/C=N\NC(=O)c1cccnc1 (stereo not drawn)	3.0%	-12.5%	1.7%	13.8	5.6%	-27.2%
C[C@@H]1C(=O)CC2C(C)(C)CCC[C@]2(C)[C@@]1(O)CCc1ccoc1 (stereo partly drawn)	x	-13.7%[9.04 µM]	x	x	3.7%	-10.3%[9.04 µM]
